For assay [1], the target named is human Insulin Receptor (InsR), INSR (gene 3643) (UniProt P06213). Put plainly: NVS_ENZ_hInsR: NovaScreen (NVS) Enzymatic Assay for human Insulin Receptor (InsR) (AID 2283168). An outline of the steps:
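Fluorescent substrate phosphorylation by recombinant kinase, product resolved by electrophoretic mobility shift, read 1 h after dosing. Screened in duplicate at 25 uM; hits (e.g., 30% inhibition) run in concentration-response to 50 uM; DMSO as baseline.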

The target in assay [2] is human c-Jun N-terminal Kinases (JNK2), MAPK9 (gene 5601) (UniProt P45984). Put plainly: NVS_ENZ_hJNK2: NovaScreen (NVS) Enzymatic Assay for human c-Jun N-terminal Kinases (JNK2) (AID 2283171). An outline of the steps:
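Cell-free recombinant human JNK2 activity assay; fluorescent substrate and product separated by electrophoretic mobility shift, read 1 h after dosing. Primary duplicate screen at 25 uM; actives run in concentration-response up to 50 uM, relative to DMSO.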

In assay [3] the target is human LYN Proto-Oncogene, Src family Tyrosine Kinase (LynA), LYN (gene 4067) (UniProt P07948). Put plainly: NVS_ENZ_hLynA: NovaScreen (NVS) Enzymatic Assay for human LYN Proto-Oncogene, Src family Tyrosine Kinase (LynA) (AID 2283173). An outline of the steps:
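Recombinant kinase with fluorescent substrate; product separated from substrate by electrophoretic mobility shift and read 1 h after dosing. Duplicate screen at 25 uM, then concentration-response up to 50 uM; activity scored as signal loss against DMSO.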

Assay [4] addresses Mitogen-activated protein kinase 3 (Homo sapiens) (UniProt P27361). Put plainly: NVS_ENZ_hMAPK3: NovaScreen (NVS) Enzymatic Assay for human Mitogen-Activated Protein Kinase 3 (MAPK 3) (AID 2283177). In a few lines:
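Cell-free enzymatic assay with recombinant protein and specific substrate; fluorescence and electrophoretic mobility shift read-out 1 h after dosing. Primary screen duplicate at 25 uM; actives then run in concentration-response up to 50 uM, loss of signal versus DMSO.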

Assay [5] deals with human MAP Kinase-Activated Protein Kinase 2 (MAPKAPK2), MAPKAPK2 (gene 9261) (UniProt P49137). Put plainly: NVS_ENZ_hMAPKAPK2: NovaScreen (NVS) Enzymatic Assay for human MAP Kinase-Activated Protein Kinase 2 (MAPKAPK2) (AID 2283178). An outline of the steps:
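Cell-free recombinant human MAPKAPK2 activity measured by fluorescence with electrophoretic mobility shift separation of substrate and product, 1 hr after dosing. Loss of signal versus DMSO; primary screen at 25 uM, concentration-response up to 50 uM.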

For assay [6], the target named is human Matrix Metalloproteinase-7 (MMP7), MMP7 (gene 4316) (UniProt P09237). Put plainly: NVS_ENZ_hMMP7: NovaScreen (NVS) Enzymatic Assay for human Matrix Metalloproteinase-7 (MMP7) (AID 2283183). An outline of the steps: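 Cell-free fluorescence enzymatic assay read 1 h after compound addition, activity loss analyzed against DMSO. Primary duplicate testing at 25 uM; compounds meeting threshold rerun in singleton concentration-response up to 50 uM.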
Sequence of human Matrix Metalloproteinase-7 (MMP7), MMP7 (gene 4316) (P09237 whole entry, looked up): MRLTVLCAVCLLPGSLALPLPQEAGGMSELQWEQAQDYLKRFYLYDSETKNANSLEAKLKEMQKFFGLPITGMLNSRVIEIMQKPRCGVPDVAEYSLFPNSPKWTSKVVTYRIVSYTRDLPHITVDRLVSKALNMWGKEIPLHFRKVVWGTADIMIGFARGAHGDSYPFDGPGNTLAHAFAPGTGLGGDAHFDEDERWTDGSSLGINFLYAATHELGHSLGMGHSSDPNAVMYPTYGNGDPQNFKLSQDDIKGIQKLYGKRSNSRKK

Assay [7] concerns the target human Matrix Metalloproteinase-3 (MMP3), MMP3 (gene 4314) (UniProt P08254). Put plainly: NVS_ENZ_hMMP3: NovaScreen (NVS) Enzymatic Assay for human Matrix Metalloproteinase-3 (MMP3) (AID 2283185). In a few lines: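 Cell-free recombinant human MMP3 activity, fluorescence intensity read 1 h after dosing. Primary screen duplicate at 25 uM, actives retested in concentration series; loss of signal vs DMSO baseline.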

In assay [8] the target is Glycogen synthase kinase-3 beta (Homo sapiens) (UniProt P49841). Put plainly: NVS_ENZ_hGSK3b: NovaScreen (NVS) Enzymatic Assay for human Glycogen Synthase Kinase-3 beta (GSK3b) (AID 2283165). An outline of the steps:
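Recombinant enzyme with specific fluorescent substrate, 1 h, product separated by electrophoretic mobility shift. Primary duplicate screen at 25 uM; actives (e.g. 30% inhibition) followed in singleton concentration-response to 50 uM. Signal loss fitted versus DMSO.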

Among the data in PubChem BioAssay (EPA / NIEHS) are outcome and AC50 values, retold here.

Inconclusive results are not listed. The source made the active and inactive calls. Rule for the calls: active = hit-call score of the fitted dose curve at least 0.9, where 1 is the maximum; inconclusive = response in the unintended direction; inactive = score below 0.9.

Sequence of human Matrix Metalloproteinase-3 (MMP3), MMP3 (gene 4314) (P08254 whole entry, looked up): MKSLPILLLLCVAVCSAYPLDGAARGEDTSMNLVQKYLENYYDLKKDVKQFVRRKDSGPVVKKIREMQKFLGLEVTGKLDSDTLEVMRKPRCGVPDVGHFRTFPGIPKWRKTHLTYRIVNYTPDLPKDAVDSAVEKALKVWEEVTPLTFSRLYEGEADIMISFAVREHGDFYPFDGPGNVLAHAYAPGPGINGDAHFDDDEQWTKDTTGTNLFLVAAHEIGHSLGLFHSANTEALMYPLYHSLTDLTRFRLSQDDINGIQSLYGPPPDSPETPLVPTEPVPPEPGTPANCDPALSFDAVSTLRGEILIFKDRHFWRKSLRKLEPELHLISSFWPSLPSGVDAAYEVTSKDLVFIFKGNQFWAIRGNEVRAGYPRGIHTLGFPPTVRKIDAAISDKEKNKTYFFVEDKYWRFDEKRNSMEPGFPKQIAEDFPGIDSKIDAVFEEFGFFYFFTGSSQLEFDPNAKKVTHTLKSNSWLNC
Sequence of human Insulin Receptor (InsR), INSR (gene 3643) (P06213 whole entry, looked up): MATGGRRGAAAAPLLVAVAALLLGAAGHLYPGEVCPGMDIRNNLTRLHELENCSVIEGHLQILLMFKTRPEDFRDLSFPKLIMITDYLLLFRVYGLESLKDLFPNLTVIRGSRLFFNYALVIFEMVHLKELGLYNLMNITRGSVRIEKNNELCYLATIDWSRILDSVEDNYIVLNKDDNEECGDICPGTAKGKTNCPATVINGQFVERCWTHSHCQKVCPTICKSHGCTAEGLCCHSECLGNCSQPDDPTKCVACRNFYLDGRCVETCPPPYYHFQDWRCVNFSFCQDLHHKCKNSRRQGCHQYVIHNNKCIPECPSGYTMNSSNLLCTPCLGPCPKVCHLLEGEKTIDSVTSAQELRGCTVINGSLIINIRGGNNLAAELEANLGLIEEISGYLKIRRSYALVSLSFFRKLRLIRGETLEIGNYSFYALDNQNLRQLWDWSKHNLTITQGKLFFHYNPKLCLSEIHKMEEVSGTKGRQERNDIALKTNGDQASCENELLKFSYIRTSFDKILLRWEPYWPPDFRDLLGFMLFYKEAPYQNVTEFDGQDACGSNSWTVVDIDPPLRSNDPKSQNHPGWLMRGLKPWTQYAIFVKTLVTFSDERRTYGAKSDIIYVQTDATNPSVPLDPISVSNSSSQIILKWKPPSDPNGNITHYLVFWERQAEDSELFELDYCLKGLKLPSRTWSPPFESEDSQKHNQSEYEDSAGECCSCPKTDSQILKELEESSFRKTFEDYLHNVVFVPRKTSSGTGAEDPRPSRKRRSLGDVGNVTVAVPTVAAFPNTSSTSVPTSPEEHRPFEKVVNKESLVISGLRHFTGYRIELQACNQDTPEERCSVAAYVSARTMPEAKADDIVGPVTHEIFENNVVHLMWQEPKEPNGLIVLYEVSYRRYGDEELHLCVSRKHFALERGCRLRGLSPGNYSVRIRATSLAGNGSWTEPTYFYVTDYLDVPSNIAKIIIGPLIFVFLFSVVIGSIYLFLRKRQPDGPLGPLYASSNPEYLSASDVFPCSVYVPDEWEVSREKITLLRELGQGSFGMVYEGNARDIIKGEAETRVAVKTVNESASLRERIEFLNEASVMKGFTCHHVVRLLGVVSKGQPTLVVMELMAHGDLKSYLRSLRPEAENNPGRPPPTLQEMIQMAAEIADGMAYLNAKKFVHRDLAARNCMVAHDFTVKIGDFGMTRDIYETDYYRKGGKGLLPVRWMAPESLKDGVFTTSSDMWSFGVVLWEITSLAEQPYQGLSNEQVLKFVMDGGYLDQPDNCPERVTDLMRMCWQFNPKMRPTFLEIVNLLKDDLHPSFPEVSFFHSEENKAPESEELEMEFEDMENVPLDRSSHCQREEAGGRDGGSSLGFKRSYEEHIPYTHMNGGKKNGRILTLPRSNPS
Sequence of human MAP Kinase-Activated Protein Kinase 2 (MAPKAPK2), MAPKAPK2 (gene 9261) (P49137 whole entry, looked up): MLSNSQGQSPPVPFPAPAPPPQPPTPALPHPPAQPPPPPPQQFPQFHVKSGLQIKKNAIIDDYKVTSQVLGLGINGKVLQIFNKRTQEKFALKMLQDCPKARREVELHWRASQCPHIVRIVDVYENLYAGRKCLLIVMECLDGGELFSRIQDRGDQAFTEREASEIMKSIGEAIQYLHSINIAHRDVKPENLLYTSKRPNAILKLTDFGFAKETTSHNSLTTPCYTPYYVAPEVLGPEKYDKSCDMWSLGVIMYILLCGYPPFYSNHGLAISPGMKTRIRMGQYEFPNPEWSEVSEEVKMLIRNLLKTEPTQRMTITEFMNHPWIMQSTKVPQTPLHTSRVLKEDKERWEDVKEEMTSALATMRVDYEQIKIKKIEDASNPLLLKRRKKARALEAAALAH
Sequence of human LYN Proto-Oncogene, Src family Tyrosine Kinase (LynA), LYN (gene 4067) (P07948 whole entry, looked up): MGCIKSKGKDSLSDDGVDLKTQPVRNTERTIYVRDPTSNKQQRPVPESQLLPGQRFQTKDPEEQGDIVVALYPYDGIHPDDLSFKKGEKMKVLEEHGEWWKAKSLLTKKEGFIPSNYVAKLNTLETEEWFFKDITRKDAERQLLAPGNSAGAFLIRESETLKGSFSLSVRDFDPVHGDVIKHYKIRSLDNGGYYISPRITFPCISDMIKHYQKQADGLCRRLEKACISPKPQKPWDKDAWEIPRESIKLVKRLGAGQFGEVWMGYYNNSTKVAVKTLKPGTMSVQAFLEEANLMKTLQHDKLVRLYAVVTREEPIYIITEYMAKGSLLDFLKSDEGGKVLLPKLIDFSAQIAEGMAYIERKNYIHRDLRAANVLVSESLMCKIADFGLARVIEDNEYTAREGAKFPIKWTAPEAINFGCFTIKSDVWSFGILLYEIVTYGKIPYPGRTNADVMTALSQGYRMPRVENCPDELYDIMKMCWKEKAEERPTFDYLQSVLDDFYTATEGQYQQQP
Sequence of Mitogen-activated protein kinase 3 (Homo sapiens) (P27361 whole entry, looked up): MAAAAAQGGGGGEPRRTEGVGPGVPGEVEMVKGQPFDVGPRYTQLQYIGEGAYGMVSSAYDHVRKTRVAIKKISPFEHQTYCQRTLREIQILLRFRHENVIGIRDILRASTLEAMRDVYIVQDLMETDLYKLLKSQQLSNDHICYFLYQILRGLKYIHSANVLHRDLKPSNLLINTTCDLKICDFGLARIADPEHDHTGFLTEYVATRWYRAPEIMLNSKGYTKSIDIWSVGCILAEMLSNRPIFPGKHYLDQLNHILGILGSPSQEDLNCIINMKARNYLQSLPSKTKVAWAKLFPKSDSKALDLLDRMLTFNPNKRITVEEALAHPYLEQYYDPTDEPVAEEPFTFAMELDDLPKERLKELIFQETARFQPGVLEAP
Sequence of human c-Jun N-terminal Kinases (JNK2), MAPK9 (gene 5601) (P45984 whole entry, looked up): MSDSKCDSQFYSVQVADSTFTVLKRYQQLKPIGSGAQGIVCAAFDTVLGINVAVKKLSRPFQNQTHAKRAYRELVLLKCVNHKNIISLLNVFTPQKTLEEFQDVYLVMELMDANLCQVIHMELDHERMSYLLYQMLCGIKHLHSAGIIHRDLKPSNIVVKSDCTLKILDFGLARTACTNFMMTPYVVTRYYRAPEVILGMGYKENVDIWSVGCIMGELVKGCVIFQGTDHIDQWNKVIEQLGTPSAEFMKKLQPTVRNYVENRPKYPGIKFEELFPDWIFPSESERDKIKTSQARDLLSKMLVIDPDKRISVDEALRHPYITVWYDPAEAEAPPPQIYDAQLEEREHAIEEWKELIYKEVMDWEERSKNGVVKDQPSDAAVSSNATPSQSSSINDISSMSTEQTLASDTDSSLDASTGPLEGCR
Sequence of Glycogen synthase kinase-3 beta (Homo sapiens) (P49841 whole entry, looked up): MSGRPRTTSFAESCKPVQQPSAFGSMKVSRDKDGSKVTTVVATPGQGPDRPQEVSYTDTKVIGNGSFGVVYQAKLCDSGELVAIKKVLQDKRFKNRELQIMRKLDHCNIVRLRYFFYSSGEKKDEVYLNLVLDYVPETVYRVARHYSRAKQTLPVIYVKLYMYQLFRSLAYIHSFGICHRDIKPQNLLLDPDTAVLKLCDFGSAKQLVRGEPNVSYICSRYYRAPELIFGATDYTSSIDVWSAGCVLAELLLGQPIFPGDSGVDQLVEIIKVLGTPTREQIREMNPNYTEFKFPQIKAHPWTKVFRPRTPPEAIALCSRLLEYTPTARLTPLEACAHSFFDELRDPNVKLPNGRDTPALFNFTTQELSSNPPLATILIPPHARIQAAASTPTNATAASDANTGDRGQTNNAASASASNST

With `Clc1nc(Cl)c(Cl)c(Cl)c1Cl`, the call in assay [1] was inactive.

Turning to `Cc1ccc(N)cc1O`, the outcome in assay [2] and in assay [3] was inactive. In addition, the AC50 in assay [4] is 20.1 µM (active).

As for `O=C(O)c1cc(N=Nc2ccc(S(=O)(=O)Nc3ccccn3)cc2)ccc1O`, the outcome in assay [2] and in assay [5] was inactive.

For `CNS(=O)(=O)c1cc(C(=O)N2CCC(CCN3C4CCC3CC(n3c(C)nc5ccccc53)C4)(c3cccc(F)c3)CC2)c(Cl)cc1F` (centres undefined), in assay [3], the outcome was inactive.

Regarding `CC[C@H](C)C(=O)O[C@H]1C[C@@H](C)C=C2C=C[C@H](C)[C@H](CC[C@@H]3C[C@@H](O)CC(=O)O3)[C@H]21`, the call in assay [4] and in assay [6] was inactive.

For the compound `Nc1nc2ncc(CNc3ccc(C(=O)N[C@@H](CCC(=O)O)C(=O)O)cc3)nc2c(=O)[nH]1`, the AC50 in assay [5] is 37.4 µM (active).

As for `COc1ccc2sc(C(=O)Nc3nnn[nH]3)c(OC(C)C)c2c1`, the AC50 in assay [7] is 46.7 µM (active).

On to `CCc1cc(SCc2sc(-c3ccc(C(F)(F)F)cc3)nc2CN2CCN(c3ccc(OC)cc3)CC2)ccc1OCC(=O)O`, for which the compound was called inactive in assay [7].

On to `O=C(OC[C@H]1O[C@@H](OC(=O)c2cc(O)c(O)c(OC(=O)c3cc(O)c(O)c(O)c3)c2)[C@H](OC(=O)c2cc(O)c(O)c(OC(=O)c3cc(O)c(O)c(O)c3)c2)[C@@H](OC(=O)c2cc(O)c(O)c(OC(=O)c3cc(O)c(O)c(O)c3)c2)[C@@H]1OC(=O)c1cc(O)c(O)c(OC(=O)c2cc(O)c(O)c(O)c2)c1)c1cc(O)c(O)c(OC(=O)c2cc(O)c(O)c(O)c2)c1`, for which the AC50 in assay [8] is 0.000698 µM (active).

Regarding `CC[C@H]1OC(=O)[C@H](C)[C@@H](O[C@H]2C[C@@](C)(OC)[C@@H](O)[C@H](C)O2)[C@H](C)[C@@H](O[C@@H]2O[C@H](C)C[C@H](N(C)C)[C@H]2O)[C@](C)(O)C[C@@H](C)C(=O)[C@H](C)[C@@H](O)[C@]1(C)O`, the outcome in assay [1] was inactive.
